Screens as filed in PubChem BioAssay.
Compounds with a hit are over-represented: about 2.6% of the library has one in this group of screens.
Cruzain noTriton: blocks cruzain activity in detergent-free assay | P25779 | purified cruzain, Z-FR-AMC fluorescence, no detergent | Potency, µM, inactives show max response, negative = inhibition, actives largely listed as inhibitors | hit rate 2.3% among 200,000;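 also: plate controls were enzyme without inhibitor for no effect and buffer without enzyme for full effect; nearly all actives have a fitted effect of over 40% in size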
Target sequence (P25779 123-467 limits assumed): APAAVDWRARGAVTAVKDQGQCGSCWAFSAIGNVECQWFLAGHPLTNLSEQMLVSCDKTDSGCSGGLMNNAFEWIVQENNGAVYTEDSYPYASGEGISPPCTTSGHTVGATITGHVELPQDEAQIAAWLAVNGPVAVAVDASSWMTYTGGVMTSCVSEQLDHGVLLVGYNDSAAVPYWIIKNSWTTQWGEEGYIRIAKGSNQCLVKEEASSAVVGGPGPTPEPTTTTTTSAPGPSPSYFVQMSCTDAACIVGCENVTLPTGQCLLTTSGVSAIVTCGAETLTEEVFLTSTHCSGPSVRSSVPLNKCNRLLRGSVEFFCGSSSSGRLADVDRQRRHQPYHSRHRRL
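Purified cruzain at 1.5 nM, pre-incubated 15 min with compound at room temperature in 100 mM sodium acetate pH 5.5, 5 mM DTT, 0.00005% Triton X-100. Reaction started with 2 uM Z-FR-AMC; AMC fluorescence increase over 60 s gives rate.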
Cruzain Triton: blocks cruzain activity in presence of Triton detergent; purified cruzain, Z-FR-AMC fluorescence, 0.01% Triton; Potency, µM, inactives show max response, negative = inhibition, hits mostly inhibitors; hit rate 0.43% among 200,000;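 also: plate controls were neutral wells for no effect and buffer without enzyme for full effect; nearly all actives have a fitted effect of over 40% in size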
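Steps: dispense cruzain (1.5 nM final) in acetate buffer pH 5.5 with DTT and 0.01% Triton X-100; pin-transfer compounds; incubate 15 min RT; add Z-FR-AMC (2 uM final); read fluorescence every 30 s, using the 60 s intensity change.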
Numbers without * were called inactive. Calls follow the shape of the dose curve; as a rule, active = well fitted curve in the direction sought with a large enough effect; inconclusive = small, poorly fitted or top-dose-only effect, or another doubt; inactive = no such curve, though single readings can be large; an effect the other way counts as inactive or inconclusive. Potency is read from the fitted curve at half-maximal effect.

CCOc1ccccc1NC(=O)CN1C=NS(=O)(=O)c2ccccc21 was read as Cruzain noTriton -5% and Cruzain Triton 2%.
`CC(C)(C)C(=O)NCCc1nc2ccccc2n1CCCCOc1ccccc1` gave Cruzain noTriton 3% and Cruzain Triton -4%.
O=C(Nc1nc(-c2ccncc2)cs1)C1c2ccccc2Oc2ccccc21 was read as Cruzain noTriton inconclusive and Cruzain Triton -10%.
Screening COc1ccc(OC)c(NC(=O)C(=O)N/N=C/c2ccccc2[N+](=O)[O-])c1 returned Cruzain noTriton -20% and Cruzain Triton 1%.
`COc1cccc(C(=O)Nc2ccc(-n3nncc3-c3ccccc3)cc2)c1` gave Cruzain noTriton -5% and Cruzain Triton 2%.
Screening CCc1ccccc1NC(=O)c1ccc(=O)n(Cc2ccc(F)cc2)c1 returned Cruzain noTriton 8% and Cruzain Triton -1%.
O=C(Nc1ccc2nc(SCCOc3ccccc3Cl)sc2c1)c1cccs1 was read as Cruzain noTriton inconclusive and Cruzain Triton -3%.
`CN(Cc1ccccc1)C(=O)C1CCN(S(=O)(=O)c2ccc3c(c2)oc(=O)n3C)CC1` gave Cruzain noTriton inconclusive and Cruzain Triton 0%.
Screening O=c1n(Cc2ccc(Cl)cc2)c2sc3c(c2c2ncnn12)CCCC3 returned Cruzain noTriton 25µM* and Cruzain Triton -13%.
For COc1cccc(-n2c(SCC(=O)NCc3cccs3)nc3ccccc3c2=O)c1 the results were Cruzain noTriton -14% and Cruzain Triton -3%.
Screening CC(=O)N1CCCC1c1nc2ccccc2n1Cc1ccccc1C (stereo not drawn) returned Cruzain noTriton -3% and Cruzain Triton -10%.
`Cc1nnc(N2CCCC(C(=O)Nc3cccc(C(F)(F)F)c3)C2)c2nn(-c3ccccc3)c(C)c12` (stereo not drawn) gave Cruzain noTriton 8% and Cruzain Triton -7%.
Cc1cccn2c(=O)c3cc(C(=O)NC(C)C)c(=N)n(Cc4ccncc4)c3nc12 was read as Cruzain noTriton inconclusive and Cruzain Triton 32µM*.
Screening NCCn1c(=O)c(CCc2ccccc2)nc2cncnc21 returned Cruzain noTriton -14% and Cruzain Triton 2%.
Screening O=C1C(=C2CCCCC2)SC(=S)N1Cc1ccco1 returned Cruzain noTriton 16µM* and Cruzain Triton 20µM*.
`O=C1CC(SCc2nc3ccccc3[nH]2)C(=O)N1c1ccc(Cl)cc1` (stereo not drawn) gave Cruzain noTriton -3% and Cruzain Triton -9%.
CCNc1ncc2nc(C)c(=O)n(C[C@H]3CCCO3)c2n1 was read as Cruzain noTriton inconclusive and Cruzain Triton 20µM*.
For Cc1cc(O)c(C(C[N+](=O)[O-])c2ccc(Cl)cc2)c(=O)o1 (stereo not drawn) the results were Cruzain noTriton -15% and Cruzain Triton 0%.
For Cc1cc(NC(=O)C2CCN(S(=O)(=O)c3ccc4[nH]c(=O)oc4c3)CC2)ccc1Br the results were Cruzain noTriton -19% and Cruzain Triton -1%.
For COc1cc(C(=O)Nc2nc(-c3cc(C)ccc3C)c(C)s2)ccc1OCC(=O)Nc1ccc(F)cc1 the results were Cruzain noTriton 20µM* and Cruzain Triton -5%.
`CCOC(=O)C1=C(C)N=c2s/c(=C\c3cc(OC)c(OC)c(OC)c3)c(=O)n2C1/C=C/c1ccccc1` (stereo not drawn) gave Cruzain noTriton 13% and Cruzain Triton -3%.
`CCOc1cc(C2c3c(oc4ccccc4c3=O)C(=O)N2Cc2ccccc2Cl)ccc1O` (stereo not drawn) gave Cruzain noTriton 10% and Cruzain Triton -2%.
Screening Cc1nn(-c2ccccc2)c2sc(C(=O)Nc3ccc(Br)cc3)cc12 returned Cruzain noTriton 5% and Cruzain Triton -4%.
For COc1ccccc1CNC(=O)CCCn1nc(C)c2sc3ccccc3c2c1=O the results were Cruzain noTriton 10µM* and Cruzain Triton -4%.
CCNC(=O)COC(=O)CNC(=O)c1cc(Cl)cc([N+](=O)[O-])c1 was read as Cruzain noTriton 7.9µM* and Cruzain Triton 7.9µM*.
Screening COc1ccc(CC(=O)N2CCc3c([nH]c4ccccc34)C2c2ccc(SC)cc2)cc1 (stereo not drawn) returned Cruzain noTriton 25µM* and Cruzain Triton 4%.
For CCc1ccc(NC(=O)c2cc(-c3ccc(OC)cc3)on2)cc1 the results were Cruzain noTriton 13µM* and Cruzain Triton 0%.
CNS(=O)(=O)c1cn(CC(=O)Nc2ccc(C(C)=O)cc2)cc1S(=O)(=O)NC was read as Cruzain noTriton -1% and Cruzain Triton -3%.
`COc1cccc(NC(=O)c2cc3c(=O)n(C)c4ccccc4c3n2C)c1` gave Cruzain noTriton inconclusive and Cruzain Triton 0%.
For CC1CCN(C(=O)c2ccc(NC(=O)c3nsc4ccccc34)cc2)CC1 the results were Cruzain noTriton -16% and Cruzain Triton -7%.
For O=C(N/N=C/c1cn(-c2ccccc2)nc1-c1cc2ccccc2o1)c1ccccc1Br the results were Cruzain noTriton 7.9µM* and Cruzain Triton -4%.
O=C(CSc1nncn1-c1ccccc1)Nc1cc(Cl)cc(Cl)c1 was read as Cruzain noTriton 25µM* and Cruzain Triton -2%.
Cc1cc(C(=O)COC(=O)Cc2n[nH]c(=O)c3ccccc23)c(C)n1-c1ccc2c(c1)OCO2 was read as Cruzain noTriton 25µM* and Cruzain Triton -2%.
`CSc1nc(N2CCN(CCO)CC2)c2sc3nc(-c4ccco4)c4c(c3c2n1)CCC4` gave Cruzain noTriton -1% and Cruzain Triton -16%.
For Cc1ccc(-c2nc3c4ccccc4[nH]c(=O)n3n2)cc1 the results were Cruzain noTriton -3% and Cruzain Triton -4%.
CC(C)n1c(=N)c(C(=O)NCc2ccccc2)cc2c(=O)n3ccccc3nc21 was read as Cruzain noTriton 16% and Cruzain Triton -5%.
C=CCC(O)(C#Cc1ccccc1)c1ccccc1 (stereo not drawn) was read as Cruzain noTriton 14% and Cruzain Triton 1%.
Screening Cc1ccc2c(c1)c1c(c(=O)n(Cc3ccccc3)c(=O)n1Cc1ccccc1F)n2C returned Cruzain noTriton -5% and Cruzain Triton 0%.
`Cc1ccc(NC(=O)c2ccc(OC(=O)COc3ccc(Cl)c(C)c3)cc2)cc1` gave Cruzain noTriton 16µM* and Cruzain Triton 7%.
CCOC(=O)CC(NC(=O)CCc1c(C)nc2c(-c3ccccc3)c(C)nn2c1C)c1ccc(C)cc1 (stereo not drawn) was read as Cruzain noTriton inconclusive and Cruzain Triton -1%.
`COc1ccccc1S(=O)(=O)Cc1ccc(C(=O)N2CCN(c3cc(Cl)ccc3C)CC2)o1` gave Cruzain noTriton inconclusive and Cruzain Triton -3%.
Screening O=c1oc(-c2ccccc2)nc2c1C1(CCCCC1)Cc1ccccc1-2 returned Cruzain noTriton 25µM* and Cruzain Triton -1%.
Screening Cc1ccc(C(=O)c2c(N)c(C(=O)Nc3ccccc3Cl)c3ccccn23)cc1 returned Cruzain noTriton 2% and Cruzain Triton -2%.
O=C(c1ccc2c(c1)N(Cc1ccc(Cl)cc1)C(=O)c1ccccc1S2(=O)=O)N1CCCCCC1 was read as Cruzain noTriton -6% and Cruzain Triton -1%.
`O=C(O)c1ccc2nc(-c3ccccc3)sc2c1` gave Cruzain noTriton -8% and Cruzain Triton -5%.
COC(=O)c1sc(-c2ccccc2)cc1NC(=O)Nc1ccccc1Cl was read as Cruzain noTriton 10µM* and Cruzain Triton 4%.
